# Source: PubChem BioAssay (NCATS)
# Inconclusive results are not listed. A number with no mark means an inactive call. The call rests on the fitted dose curve; in most records, active means well fitted inhibition curve with a large enough effect; inconclusive means small, poorly fitted or top-dose-only effect; inactive means flat fitted curve, though single readings scatter.
# Test system: astro (control astrocytes)
# Test: Drug repurposing screens with cells derived from glioblastoma tumor samples (AID 1345199); further: nearly all actives have a fitted effect of over 40% in size
# Conditions: viability, ATP luminescence, 48 h; series mostly up to 45.9 µM; activity, negative = cell killing: at the top concentration
# Experimental: CD133+ cells were isolated from GBM patient biopsies and cultured as neurospheres. Neurospheres from four patients were used to screen the NCATS pharmaceutical collection (NPC) library of approved drugs and bioactive compounds. […] The neurospheres were incubated with drugs for 48 hours in 1536-well format, then assayed with an ATP content cell viability assay. […] These hits were cherry picked to confirm activity in the four original GBM lines screened plus three other slower growing GMB lines (unable to yield enough cells for a full primary screen). Variable activities of the confirmed primary hits in the different GBM patient lines were observed. The patient line 206 responded to the greatest number of compounds and line 923 responded to the least amount of active compounds.
# On the % scale 0 is the no-effect control and ±100 the full control effect.
row,SMILES,"activity, negative = cell killing"
1,Cc1cc(O)cc(C)c1Cl,-10.9%
2,Cc1cccc(C)c1NC(=O)CC12CCCN1CCC2,-3.25%
3,CCOC(=O)c1cccnc1,-9.45%
4,Nc1ncnc2c1ncn2[C@@H]1O[C@H](COP(=O)(O)O)[C@@H](O)[C@H]1O,9.38%
5,NS(=O)(=O)c1cc(C2(O)NC(=O)c3ccccc32)ccc1Cl (stereo not given),2.1% [at 21.2 µM]
6,CN1CCN(C(=O)C2CCCCC2)CC1,-9.62%
7,Nc1ccc(S(=O)(=O)c2ccc(N)cc2)cc1,-5.58%
8,O=C(CN1CCNCC1)NC1CCCCC1,-14.3%
9,CC(O)CCCCn1c(=O)c2c(ncn2C)n(C)c1=O (stereo not given),-12.5%
10,CCC(C)(CN(C)C)OC(=O)c1ccccc1 (stereo not given),-9.94% [at 21.2 µM]
11,CCCCCCCC(=O)OCC(O)CO (stereo not given),-24.7%
12,OCCN1C[C@H](O)[C@@H](O)[C@H](O)[C@H]1CO,-2.59%
13,O=C(OOC(=O)c1ccccc1)c1ccccc1,-11.8%
14,O=C(Cn1ccnc1[N+](=O)[O-])NCCO,-6.57%
15,CC(C)(C)NCC(O)COc1cccc2c1CCC(=O)N2 (stereo not given),0.554% [at 21.2 µM]
16,COc1ccccc1Oc1c(NS(=O)(=O)c2ccc(C(C)(C)C)cc2)nc(-c2ncccn2)nc1OCCO,-19%
17,CC(=O)Nc1cccc(O)c1,-17.8%
18,CC(C)CCCC(C)CCCC(C)CCCCC(C)CCCC(C)CCCC(C)C (stereo not given),-9.27%
19,CC(=O)Nc1ccccc1,-13.1%
20,COc1nccnc1NS(=O)(=O)c1ccc(N)cc1,-12.6%

row,SMILES,"activity, negative = cell killing"
1,CCOc1ccccc1O[C@H](c1ccccc1)[C@H]1CNCCO1,-14.5%
2,CC1CCN(CCCC(=O)c2ccc(F)cc2)CC1,-17.8%
3,O=C(O)c1ccccc1C(=O)Nc1ccc(S(=O)(=O)Nc2nccs2)cc1,-5.41%
4,COc1ccccc1OC(=O)Oc1ccccc1OC,-5.75%
5,NC(=O)CC[C@@H](N)C(=O)O,-4.06%
6,NCC1CCC(C(=O)Oc2ccc(CCC(=O)O)cc2)CC1 (stereo not given),-6.6%
7,OCC(O)CS (stereo not given),-7.81%
8,CN1C(C)(C)CCCC1(C)C,-17.4%
9,CC(C)CCOC(=O)c1ccc(N(C)C)cc1,-17.1%
10,Cc1c(N(C)C)c(=O)n(-c2ccccc2)n1C,-14.7%
11,CN(C/C=C/C#CC(C)(C)C)Cc1cccc2ccccc12,-13.7%
12,O=C(O)Cc1cn(-c2ccccc2)nc1-c1ccc(Cl)cc1,-29.5%
13,CC(CSC(=O)c1ccccc1)C(=O)N1C[C@@H](Sc2ccccc2)C[C@H]1C(=O)O (stereo not given in full),-22.4%
14,CCN(CC)CCc1nc(-c2ccccc2)no1,-7.63% [at 21.2 µM]
15,COC(=O)c1ccc(O)cc1,-17.1%
16,C[N+](C)(C)CC(O)CC(=O)[O-] (stereo not given),-2.45%
17,Cc1ccccc1N=Nc1ccc(N=Nc2c(O)ccc3ccccc23)c(C)c1,-24.1%
18,CC1(C)S[C@@H]2[C@H](NC(=O)C(C(=O)O)c3ccccc3)C(=O)N2[C@H]1C(=O)O (stereo not given in full),-11.8%
19,Cc1cc(NC(=O)C2=C(O)c3ccccc3S(=O)(=O)N2C)no1,-11.7%
20,CC(C)=CCC/C(C)=C/CO,-7.22%
